Experimental data reported in PubChem BioAssay AID720537 (National Center for Advancing Translational Sciences (NCATS), 2013).
The whole screen tested about 1,600 compounds, of which about 55 (3%) were called active. Another 10% or so got no clear call; they are omitted. The call rests on the fitted dose curve; in most records, active means well fitted inhibition curve with a large enough effect; inconclusive means small, poorly fitted or top-dose-only effect; inactive means no such curve, though single readings can be large or run the other way. Only a sample is shown.

Assay: qHTS for Inhibitors of TGF-b: Hit Validation in HepG2 Cells using COP promoter; further: nearly all actives have a fitted effect of over 70% in size
Conditions: HepG2 COP-GFP TGF-b reporter, GFP fluorescence, 18 h, cells stimulated by added recombinant TGF-beta; series mostly up to 46.1 µM; activity, negative = inhibition: at the top concentration
Text: TGF-b is a main component in the TGF-b signaling pathway which plays diverse roles in cellular and development pathways. TGF-b is the mediated by the transcription factors Smads. Although the Smad-dependent pathway is the primary canonical TGF-b signaling node, TGF-b1 can also activate alternative signaling pathways, including those involving MAPK (ERK, JNK and p38). This interaction may mediate or enhance Smad-dependent responses, or can exert Smad-independent effects. The complexity of this signaling cascade allows the TGF-b superfamily to perform unique, overlapping or redundant functions. We believe that targeting the TGF-beta pathway at the Smad-transcription factor level may eliminate the consequences of disrupting the entire pathway and offer specificity without affecting other signaling pathways. Smad3 is the primary transducer of TGF-b's signals and Smad3 regulates many functions attributed to TGF-b signaling. We hypothesize that Smad3 inhibitors will selectively eliminate Smad3-specific TGF-beta signals without undesired off-target effects. We aim to identify Smad3-small molecule antagonists using a quantitative high throughput screening (qHTS) approach. A high-throughput assay was developed to screen the NIH Molecular Libraries Small Molecule Repository (MLSMR). This is a cell based assay, where TGF-b is tagged with GFP. This assays tests the hits identified from the primary screen in HepG2 cells, but using a cop promoter rather than a caga promoter. True actives from the primary screen will also be active in this assay. NIH Chemical Genomics Center [NCGC] NIH Molecular Libraries Probe Centers Network [MLPCN] MLPCN Grant: MH087449 Assay Submitter (PI): Sushil Rane, National Institute of Diabetes and Kidney Diseases
Suspensions of trypsinized HEPG2 COP-GFP cells were dispensed into white, tissue culture-treated, solid 1536-well plates at 5uL/well (1000 cells/well final concentration) in DMEM medium supplemented with 1% FBS. Plates were incubated at 37 degrees C for 2 hours, after which 23 nL of compounds or DMSO were delivered to each well using a pin tool. One uL of recombinant TGF-beta in DMEM (1% FBS) was then dispensed (500 pg/mL final concentration), and plates were incubated at 37 degrees C for 18 hours. The plates were measured on an Acumen eX3 Explorer plate reader for GFP fluorescence (ex488/em500-530). GFP values were calculated by determining the mean GFP fluorescence of individual cells, and compiling these values for each well to determine a total well GFP signal. The %Activity was determined from the corrected fluorescence values. A titration of the known TGF-B inhibitor SB431542 was included to monitor plate performance, while unstimulated HEPG2 (-TGF-B) control wells were used to normalize %Activity of identified inhibitors; unstimulated wells corresponded to 100%Activity (full inhibition), while stimulated cell controls (+DMSO) were used to normalize 0%Activity (no inhibition). Concentration-response curves were fitted to the signals arising from the resulting fluorescence. The concentration-effect curves were then classified based on curve quality (r2), response magnitude and degree of measured activity, and compounds were subsequently categorized based on their curve class.

activity, negative = inhibition, inactive:
CC(=O)c1ccc(-c2cnc3c(NC=O)cc(-c4cccc(NS(C)(=O)=O)c4)cn23)cc1 35.4%
COC(=O)N/N=C/c1cn(CCCOc2ccc(C)cc2)c2ccccc12 47.4%
Cn1c(=O)n(C)c2cc(S(=O)(=O)N3CCCc4ccccc43)ccc21 19%
CCOC(=O)C1=C(N)N(c2ccc(C)cc2)C2=C(C(=O)CCC2)C1c1cccs1 (stereo not given) 22.7%
Clc1cccc(Cc2c(-c3cccc(Cl)c3)nc3ccc(Cl)cn23)c1 18.8%
COc1cccc(CNc2nc(NCc3ccccc3OC)nc3ccsc23)c1 13.8%
COc1ccc(-c2csc(NC3OC(=O)c4ccccc43)n2)cc1 (stereo not given) 69.1%
OCCCNc1nccc(-c2cc(Nc3cccc(Cl)c3)ncn2)n1 22%
Cc1nc(/N=C(\N)NC(=O)NC2CCCCC2)nc2ccccc12 87%
Fc1cc(F)c2nc(Nc3nc4c(F)cccc4s3)sc2c1 -4.89%
COC(=O)COc1cccc2c(=O)n(CC(=O)NCc3ccccc3)ccc12 5.12%
Cc1ccnc(NC(=O)C2CCN(S(=O)(=O)c3c(C)c(C)cc(C)c3C)CC2)c1 28.3%
CN(C)c1nc(N)nc(CSc2nnnn2-c2cccc3ccccc23)n1 47.2%
COc1cccc2sc(N(CCCN(C)C)C(=O)CCS(=O)(=O)c3ccccc3)nc12 -68.6%
Cc1ccc(C)c(S(=O)(=O)N2CCN(CC(=O)Nc3ccc([N+](=O)[O-])cc3)CC2)c1 15.9%
Cc1cccc(NS(=O)(=O)c2ccc(-c3cnc(C4CC4)o3)cc2)c1 55.2%
O=C(Nc1ccc(Cl)cc1)Nc1nnc(/C=C/c2ccccc2)s1 -2.14%
O=C(Nc1ccc(Br)cn1)c1ccc([N+](=O)[O-])o1 27%
OCC1OC(n2cnc3c(N4CCCC4)ncnc32)C(O)C1O (stereo not given) 29.2%
Oc1c(CN2CCN(c3ccc(F)cc3)CC2)cc(Cl)c2cccnc12 14%
CCN(CC)C(=O)C1=C(C)N(Cc2ccc(C(C)(C)C)cc2)C(=O)C(CC(=O)NCc2cccc3ccccc23)C1 (stereo not given) 48.3%
COc1cc(NC(=O)c2ccccc2NS(=O)(=O)c2ccc(Cl)s2)cc(OC)c1 59.7%
COc1cc(CC(=O)Nc2nc(-c3ccc(F)c(F)c3)cs2)cc(OC)c1OC 25%
Cc1ccc(S(=O)(=O)Nc2nc3ccccc3nc2N2CCc3ccccc3C2)cc1 0.702%
CC(=NNC(=S)N1CCCCCC1)c1ccccn1 14.9%
FC(F)(F)c1ccccc1Cc1c(-c2ccccc2)nc2c3ccccc3ccn12 10.2%
c1ccc2cc3c(NCCN4CCOCC4)ccnc3cc2c1 28.4%
Cc1ccc(-c2nc3ccc(Br)cn3c2Cc2ccccc2C(F)(F)F)cc1 19.4%
CC1CCc2c(nc3ncnn3c2Nc2ccc(OC(F)(F)F)cc2)C1 (stereo not given) 2.87%
CN(c1ccccc1)S(=O)(=O)c1ccc(C(=O)N2CCN(c3ccccc3Cl)CC2)cc1 14.1%
COc1cc(NC(=O)COC(=O)c2ccc([N+](=O)[O-])s2)cc(OC)c1OC 5.21%
Brc1ccc2nc(-c3ccccc3)c(Cc3ccccc3)n2c1 17.5%
O=C(Nc1nnc(S(=O)(=O)N2CCCCCC2)s1)c1cccc(Br)c1 34.1%
COc1cncc(-c2cnc3sc(NCCc4ccccn4)nn23)c1 21.5%
COc1ccc(C(=O)c2c3ccc([N+](=O)[O-])cc3[n+]([O-])n2CCCN)cc1 91%
